According to the antibiotic and cytotoxicity screens of Wong et al. (2023):
In all, about 39,000 compounds went through this assay and about 1,500 (3.8%) were called active. What follows is part of a selection rich in actives, with near analogues and random picks from the rest.

Each compound was assayed on HSkMC (human skeletal muscle cells) (assay: cytotoxicity call (relative viability < 0.9)). Conditions: 10 µM.

**Q.** Which cytotoxicity call does the source give for `C[C@H]1CCCCO[C@@H](CN(C)C(=O)Nc2ccc3c(c2)OCO3)[C@@H](C)CN([C@@H](C)CO)C(=O)c2cc(NC(=O)Cc3ccccc3)ccc2O1` here?
**A.** inactive

**Q.** `CCC(C)C1OC2(C=CC1C)CC1CC(CC=C(C)C(OC3CC(OC)C(OC4CC(OC)C(O)C(C)O4)C(C)O3)C(C)C=CC=C3COC4C(OC)C(C)=CC(C(=O)O1)C34O)O2` (stereo not drawn) was tested. Which cytotoxicity call did it give?
**A.** active

**Q.** How did the cytotoxicity call turn out when `CCCNC(=O)Nc1ccc2c(c1)OC[C@@H](C)N(C(=O)C1CCOCC1)C[C@@H](C)[C@@H](OC)CN(C)C2=O` was run?
**A.** inactive

**Q.** With `COc1ccc([Si](C)(C)[C@@H]2[C@@H](CC(=O)N3Cc4ccccc4C[C@H]3CO)O[C@]3(C(=O)N(Cc4ccc(I)cc4)c4ccccc43)[C@H]2C)cc1` as the compound, how does the cytotoxicity call read?
**A.** inactive

**Q.** `CN1CCN(S(C)(=O)=O)CC1` was tested. Which cytotoxicity call did it give?
**A.** inactive

**Q.** `COc1cccc(C#Cc2ccc3c(c2)O[C@H](CN(C)S(=O)(=O)c2ccccc2F)[C@@H](C)CN([C@@H](C)CO)S3(=O)=O)c1` was tested. Which cytotoxicity call did it give?
**A.** inactive

**Q.** For `Cc1noc(C)c1NC(=O)N(C)C[C@@H]1Oc2c(NS(C)(=O)=O)cccc2C(=O)N([C@H](C)CO)C[C@H]1C`, which cytotoxicity call is on record?
**A.** inactive

**Q.** How did the cytotoxicity call turn out when `C[C@H](CO)N1C[C@H](C)[C@H](CN(C)C(=O)Nc2cccc3ccccc23)Oc2ccc(NC(=O)Cc3cn(C)c4ccccc34)cc2C1=O` was run?
**A.** inactive

**Q.** With `CC12CCC3c4ccc(O)cc4CCC3C1CCC2OC(=O)CCC1CCCC1` (stereo not drawn) as the compound, how does the cytotoxicity call read?
**A.** active

**Q.** `C[C@H]1[C@@H](O)[C@@H](C)\C=C/C=C\C=C/C=C\C=C/C=C\C=C/[C@@H](O[C@H]2O[C@H](C)[C@@H](O)[C@H](N)[C@@H]2O)C[C@H]2O[C@](O)(C[C@@H](O)C[C@@H](O)[C@@H](O)CC[C@@H](O)C[C@@H](O)CC(=O)O[C@H]1C)C[C@@H](O)[C@@H]2C(=O)O` was tested. Which cytotoxicity call did it give?
**A.** inactive

**Q.** Which cytotoxicity call does the source give for `CC(C)NC(=O)Nc1ccc2c(c1)CC(=O)N([C@@H](C)CO)C[C@@H](C)[C@@H](CN(C)S(=O)(=O)c1ccc(Cl)cc1)O2` here?
**A.** inactive

**Q.** Which cytotoxicity call does the source give for `CC1OC(OC2C(O)CC(OC3C(O)CC(OC4CCC5(C)C(CCC6C5CCC5(C)C(C7=CC(=O)OC7)CCC65O)C4)OC3C)OC2C)CC(O)C1O` (stereo not drawn) here?
**A.** active

**Q.** How did the cytotoxicity call turn out when `O=C1CNC(=O)N1C1CCNCC1` was run?
**A.** inactive

**Q.** `CC(C)NC(=O)Nc1ccc2c(c1)CC(=O)N([C@@H](C)CO)C[C@@H](C)[C@H](CN(C)C(=O)NC1CCCCC1)O2` was tested. Which cytotoxicity call did it give?
**A.** inactive

**Q.** `C[C@H](CO)N1C[C@H](C)[C@H](CN(C)C(=O)Nc2ccccc2)OCCCC[C@H](C)Oc2ccc(NC(=O)Nc3cccc4ccccc34)cc2C1=O` was tested. Which cytotoxicity call did it give?
**A.** inactive

**Q.** Which cytotoxicity call does the source give for `CC1=C(/C=C/C(C)=C/C=C/C(C)=C\C(=O)O)C(C)(C)CCC1` here?
**A.** inactive

**Q.** How did the cytotoxicity call turn out when `Cc1noc(C)c1NC(=O)Nc1ccc2c(c1)C(=O)N([C@@H](C)CO)C[C@@H](C)[C@H](CN(C)Cc1ccc(Cl)c(Cl)c1)OCCCC[C@H](C)O2` was run?
**A.** inactive

**Q.** With `C[C@@H]1CN([C@@H](C)CO)C(=O)c2cc(NC(=O)NC3CCCCC3)ccc2O[C@@H]1CN(C)C(=O)Nc1cccc2ccccc12` as the compound, how does the cytotoxicity call read?
**A.** active

**Q.** For `CC(C)[C@@H](CC[C@@H](C)[C@H]1CC[C@H]2[C@@H]3[C@H](O)C[C@H]4C[C@@H](NCCCNCCCCNCCCN)CC[C@]4(C)[C@H]3CC[C@]12C)OS(=O)(=O)O`, which cytotoxicity call is on record?
**A.** active

**Q.** For `O=C(C[C@@H]1C[C@@H]2c3cc(NC(=O)Nc4ccccc4F)ccc3O[C@@H]2[C@@H](CO)O1)NCc1ccc(Oc2ccccc2)cc1`, which cytotoxicity call is on record?
**A.** inactive

**Q.** How did the cytotoxicity call turn out when `C[C@@H]1CN([C@@H](C)CO)C(=O)c2cccc(NC(=O)Nc3ccccc3)c2O[C@@H]1CN(C)Cc1ccc(Oc2ccccc2)cc1` was run?
**A.** inactive

**Q.** How did the cytotoxicity call turn out when `CC(C=CC=C(C)C=CC(=O)C1(C)CC(O)CC1(C)C)=CC=CC=C(C)C=CC=C(C)C=CC1=C(C)CC(O)CC1(C)C` (stereo not drawn) was run?
**A.** inactive

**Q.** How did the cytotoxicity call turn out when `O=C(C[C@@H]1CC=CC[C@H](NC(=O)OCC2c3ccccc3-c3ccccc32)C(=O)O[C@@H](c2ccccc2)CNC1=O)N[C@@H](CO)Cc1ccccc1` was run?
**A.** active

**Q.** How did the cytotoxicity call turn out when `O=C(CCCCC(=O)N/N=C/c1cc(I)cc(I)c1O)NO` was run?
**A.** inactive

**Q.** For `COc1cccc(S(=O)(=O)N(C)C[C@@H]2Oc3ncc(C#CCN(C)C)cc3C(=O)N([C@H](C)CO)C[C@@H]2C)c1`, which cytotoxicity call is on record?
**A.** inactive

**Q.** Which cytotoxicity call does the source give for `O=C(C[C@@H]1CC[C@H]2[C@@H](COC[C@H](O)CN2S(=O)(=O)c2ccccc2)O1)NCCN1CCCC1` here?
**A.** inactive

**Q.** Which cytotoxicity call does the source give for `C[C@@H]1CN([C@H](C)CO)C(=O)Cc2cc(NC(=O)Nc3ccc(C(F)(F)F)cc3)ccc2O[C@H]1CN(C)S(=O)(=O)c1ccc(Cl)cc1` here?
**A.** active

**Q.** For `Cc1ccc(S(=O)(=O)Nc2ccc3c(c2)C(=O)N([C@@H](C)CO)C[C@H](C)[C@H](CN(C)Cc2ccc(C(F)(F)F)cc2)OCCCC[C@@H](C)O3)cc1`, which cytotoxicity call is on record?
**A.** inactive

**Q.** With `COc1ccc2occ(C(C)=O)c2c1` as the compound, how does the cytotoxicity call read?
**A.** inactive

**Q.** How did the cytotoxicity call turn out when `C=C[C@](C)(O)CC/C=C(\C)C(=O)O[C@@H]1[C@@H](O[C@@](C)(C=C)CC/C=C(\C)C(=O)O[C@H]2C[C@@]3(C(=O)O[C@H]4OC[C@@H](O[C@H]5O[C@@H](CO)[C@@H](O)[C@@H](O[C@H]6O[C@@H](CO)[C@@H](O[C@H]7O[C@@H](CO)[C@@H](O)[C@@H](O)[C@@H]7O)[C@@H](O)[C@@H]6O)[C@@H]5O)[C@@H](O)[C@@H]4O)[C@@H](O)C[C@@]4(C)C(=CC[C@H]5[C@@]6(C)CC[C@@H](O[C@H]7O[C@@H](CO)[C@@H](O[C@H]8O[C@@H](CO)[C@@H](O)[C@@H](O[C@H]9OC[C@@H](O)[C@@H](O)[C@@H]9O)[C@@H]8O)[C@@H](O)[C@@H]7O)C(C)(C)[C@@H]6CC[C@@]54C)[C@@H]3CC2(C)C)OC[C@@H](O)[C@H]1O` was run?
**A.** active

**Q.** With `Cc1ccc(S(=O)(=O)N(C)C[C@H]2Oc3ccc(NS(C)(=O)=O)cc3CC(=O)N([C@@H](C)CO)C[C@@H]2C)cc1` as the compound, how does the cytotoxicity call read?
**A.** inactive

**Q.** How did the cytotoxicity call turn out when `Cc1ccc2c(c1)/C(=C/c1ccncc1)c1cc3ccccc3nc1-2` was run?
**A.** inactive

**Q.** With `CC1CC2C3CC(F)C4=CC(=O)C=CC4(C)C3(F)C(O)CC2(C)C1(O)C(=O)COC(=O)C(C)(C)C` (stereo not drawn) as the compound, how does the cytotoxicity call read?
**A.** inactive

**Q.** How did the cytotoxicity call turn out when `CN(C)CC(=O)N[C@@H]1CC[C@H](CC(=O)NCCN2CCCCC2)O[C@H]1CO` was run?
**A.** inactive

**Q.** With `C[C@@H]1CN([C@@H](C)CO)C(=O)c2cc(NS(=O)(=O)c3cn(C)cn3)ccc2O[C@@H](C)CCCCO[C@H]1CN(C)C(=O)Nc1cccc2ccccc12` as the compound, how does the cytotoxicity call read?
**A.** active

**Q.** With `C[C@@H]1CCCCO[C@@H](CN(C)Cc2ccc(Cl)c(Cl)c2)[C@@H](C)CN([C@@H](C)CO)C(=O)c2cc(NC(=O)Cc3ccccc3)ccc2O1` as the compound, how does the cytotoxicity call read?
**A.** inactive

**Q.** With `CNc1ncnc2c1ncn2[C@@H]1O[C@H](CO)[C@@H](O)[C@H]1O` as the compound, how does the cytotoxicity call read?
**A.** inactive

**Q.** Which cytotoxicity call does the source give for `Cc1ccc(S(=O)(=O)Nc2ccc3c(c2)C(=O)N([C@@H](C)CO)C[C@@H](C)[C@H](CN(C)Cc2ccc(-c4ccccc4)cc2)O3)cc1` here?
**A.** inactive

**Q.** Which cytotoxicity call does the source give for `COc1ccc(S(=O)(=O)Nc2ccc3c(c2)C(=O)N([C@H](C)CO)C[C@H](C)[C@@H](CN(C)Cc2ccc(-c4ccccc4)cc2)O3)cc1` here?
**A.** inactive

**Q.** `C[C@@H]1CN([C@H](C)CO)C(=O)Cc2cc(NC(=O)Cc3cn(C)c4ccccc34)ccc2O[C@@H]1CN(C)Cc1ccc(-c2ccccc2)cc1` was tested. Which cytotoxicity call did it give?
**A.** inactive

**Q.** How did the cytotoxicity call turn out when `CC/N=c1\sc(C(=O)OC)cc(=O)n1CC` was run?
**A.** inactive

**Q.** Which cytotoxicity call does the source give for `COCC(=O)Nc1ccc2c(c1)C(=O)N(C)C[C@H](OC)[C@@H](C)CN(Cc1ccccc1OC)[C@H](C)CO2` here?
**A.** inactive

**Q.** `COc1ccc(CN(C)C[C@H]2Oc3ccc(NC(=O)C4CC4)cc3CC(=O)N([C@@H](C)CO)C[C@@H]2C)cc1` was tested. Which cytotoxicity call did it give?
**A.** inactive

**Q.** How did the cytotoxicity call turn out when `CCN(CC)C(=O)[C@@H]1C[C@@H](N)CN1S(=O)(=O)N1CCCCCC1` was run?
**A.** inactive

**Q.** With `C[C@H]1CN([C@@H](C)CO)C(=O)c2cc(NC(=O)Nc3cccc4ccccc34)ccc2O[C@@H]1CN(C)C(=O)Nc1cccc2ccccc12` as the compound, how does the cytotoxicity call read?
**A.** inactive

**Q.** With `CO[C@H]1O[C@H](CO)[C@@H](OC(=O)Nc2ccc(Oc3ccccc3)cc2)[C@H](OC(=O)Nc2ccccc2)[C@H]1OC(=O)Nc1ccccc1` as the compound, how does the cytotoxicity call read?
**A.** inactive

**Q.** How did the cytotoxicity call turn out when `C[C@@H]1CN([C@@H](C)CO)S(=O)(=O)c2ccc(Br)cc2O[C@H]1CN(C)S(=O)(=O)c1ccccc1` was run?
**A.** inactive

**Q.** For `CCCCCCCCCCCCCCCCCCCC(=O)N[C@H]1CC[C@@]2(C)[C@@H](C1)C[C@@H](O)[C@@H]1[C@@H]2C[C@H](O)[C@]2(C)[C@@H]([C@H](C)CCC(=O)O)CC[C@@H]12`, which cytotoxicity call is on record?
**A.** active
